# Results reported in the supplement of paper PMC8047044.
# Structures can show the parent of a compound that is named as a salt.
# Experiments:
# [1] = tested on: Neuro-2a; assay: neurite formation score, plate-normalized to DMSO control mean 5.04 (score (0-8 scale)); higher = more or longer neurites; details: 1 µM
# Description: (§1)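 Neuro-2a mouse neuroblastoma cells in PLL-coated 96-well plates were pre-treated for 1 h in DMEM(+) with each kinase inhibitor at 1 µM, then switched to serum-free DMEM(-) with inhibitor to induce neurite outgrowth and fixed about 2-3 h later. Three blinded observers scored neurite formation from 0 (no neurites) to 8 (long neurites on almost all cells).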
# [2] = tested on: Neuro-2a; assay: as above; details: 0.1 µM
# Description: as §1, with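 “at 0.1” for “at 1”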
SMILES,neurite formation score [1],neurite formation score [2]
Cc1ccc(Nc2nccc(N(C)c3ccc4c(C)n(C)nc4c3)n2)cc1S(N)(=O)=O [Pazopanib Hydrochloride],3.57,4.88
O=C(NCc1ccccc1)c1csc(Nc2ccncn2)n1 [Thiazovivin],4.57,4.88
COc1ccccc1-c1cc(Nc2cccc(CS(N)(=O)=O)c2)ncn1,4.54,4.42
CN(C)c1nc2c(Br)c(Br)c(Br)c(Br)c2[nH]1,5.02,5.25
CCc1cccc(CC)c1NC(=O)N1Cc2[nH]nc(NC(=O)c3ccc(N4CCN(C)CC4)cc3)c2C1,4.8,5.09
CCC[C@H](NC(=O)/C(C#N)=C/c1cccc(Br)n1)c1ccccc1,1.24,4.21
O=C1NC(=O)C(=Cc2ccc(-c3ccc(F)cc3)o2)S1 (stereo in doubt),4.54,3.08
N#Cc1c(NC(=O)c2cccc3ccccc23)sc2c1CCCC2,0.543,0.751
CN1CCN(Cc2ccc(-c3cnc4[nH]cc(-c5ccc6[nH]ccc6c5)c4c3)cc2)CC1,4.54,4.42
CN1CCN(c2ccc3nc(-c4c(N)c5c(F)cccc5[nH]c4=O)[nH]c3c2)CC1 [Dovitinib Dilactic acid],4.96,4.92
COc1cc2nccc(Oc3ccc(NC(=O)NC4CC4)c(Cl)c3)c2cc1C(N)=O [Lenvatinib (E7080)],4.57,4.38
CC(C)CCN1c2nc(Nc3cc(F)c(O)c(F)c3)ncc2N(C)C(=O)C1C (stereo unspecified),4.21,3.42
COc1ccc(-c2ccc3c(N4CCOCC4)nc(N4C[C@@H](C)O[C@@H](C)C4)nc3n2)cc1CO,4.36,4.25
